Experimental findings from the supplement of paper PMC11417369 are described below.

± gives the standard deviation of the averaged measurements. In all, about 25,000 sequences were measured (“ln(normalized median fluorescence intensity)”: median about 7.9, highest 2% from about 11 on). Shown is part of a subset that was picked to be rich in the highest values.

The subject of this assay is PfAP2-I AP2 domain 3 (GST-tagged). The assay can be described thus: gcPBM binding intensity (ln(normalized median fluorescence intensity)); higher = stronger DNA binding. A digest of the protocol: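 In this array assay, P. falciparum DNA-binding domains with a GST tag, expressed in E. coli, were applied for 1 h to primer-extended double-stranded 36-bp intergenic genomic probes and negative controls on an Agilent 4 × 180k array. Bound protein was visualised with Alexa488 anti-GST antibody at 488 nm. Binding intensity is the highest Masliner-normalised natural-log median intensity across replicate spots of either probe orientation.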
In the case of “AACATACATAAACACACACACACACCCACAGAGACA [CACACA_site4430]”, the “gcPBM binding intensity (ln)” value amounted to 8.32 ± 0.22.

With “TTTTTTTTTCTTCTTTTCAAATTTAAGAAATTATAA [CACACA_negctrl_site18]”, the “gcPBM binding intensity (ln)” value was determined as 7.55 ± 0.57.

Consider “TTTAAATATAATTGGAGTACTTATAATATATATATA [XGTACX_site7247]”, for which the “gcPBM binding intensity (ln)” value was 8.97 ± 0.12.

Turning to ACATATAAATATTGTGTGCACACACATAATATATAT, the “gcPBM binding intensity (ln)” value is 10.2 ± 0.18.

For “TAGAAACTATGTAATGCACACCAAAATAAAATTATT [CACACA_site8578]”, the “gcPBM binding intensity (ln)” value amounted to 10.4 ± 0.33.

“AGTACATTTTTGTGTGTGCACTAATATTATATACTT [GTGCAC_site9568]”: the “gcPBM binding intensity (ln)” value stood at 11.3 ± 0.62.

Regarding “TATTAAAGCACCCATGCACACACACTAAGGAAAAGA [CACACA_site7961]”, the “gcPBM binding intensity (ln)” value was determined as 11.6 ± 0.71.

As to “GTATTCATGCTAAAGGTGCAATAATTTTTATAATAA [GTGCAC_site9603]”, the “gcPBM binding intensity (ln)” value is 11.5 ± 0.61.

Consider “AAATTATAATATAATACACACATAAAAAAAAAATCA [CACACA_site3634]”, for which the “gcPBM binding intensity (ln)” value was found to be 7.76 ± 0.45.

Take “AATATAACTTTTTGCACACTTAATTTTTTTTTTTAA [CACACA_site3365]”: the “gcPBM binding intensity (ln)” value amounted to 9.79 ± 0.11.

Consider “AATGAGAATTTTATTACACACTTTAATATATTTTCA [CACACA_site784]”, for which the “gcPBM binding intensity (ln)” value was found to be 7.7 ± 0.53.

“TTGTTTTTGTTCTTGGGTACTTAAATTATAAATGAT [XGTACX_site113]”: the “gcPBM binding intensity (ln)” value was 8.07 ± 0.45.

Take “TTTTTAATTCAAAAAATAATATATTATATTTCAAAT [CACACA_negctrl_site737]”: the “gcPBM binding intensity (ln)” value was 7.38 ± 0.48.

Regarding “TTGTATTCATATGGTTGTACATATTAAAAGTTCTAA [XGTACX_site7255]”, the “gcPBM binding intensity (ln)” value came out at 7.73 ± 0.31.

As for “TGTATAAATATAATCACACATATATATATATATATA [CACACA_site4365]”, the “gcPBM binding intensity (ln)” value is 9.32 ± 0.53.

Take “TATAATATATTCATGTGTACATATATTTCGAACATA [XGTACX_site1754]”: the “gcPBM binding intensity (ln)” value worked out at 8.01 ± 0.2.

Turning to “ATATAATATTTATATGCACACTTTTCTATATATAAG [CACACA_site6100]”, the “gcPBM binding intensity (ln)” value worked out at 9.77 ± 0.15.

Turning to “TTTTTATAAAATTTTATGAGCTCGGAAAAAATAAAC [GTGCAC_negctrl_site637]”, the “gcPBM binding intensity (ln)” value stood at 8.49 ± 0.48.

For the sequence “AGCAATTTGGGGTGTACACACACCTTATTTAAATTA [CACACA_site1157]”, the “gcPBM binding intensity (ln)” value was 8.23 ± 0.22.

On to “TGTAATATATGTATTGCACACCTATAACCATTATTT [CACACA_site8422]”, for which the “gcPBM binding intensity (ln)” value was 9.89 ± 0.3.

“TGAAATAACCCATGTGCATGCACTTCAATAACTGAA [TGCATGCA_site1041]”: the “gcPBM binding intensity (ln)” value was determined as 9.54 ± 0.47.

As for “GATATACAATTTAAGTGTACTATAATAAAATATATA [XGTACX_site3013]”, the “gcPBM binding intensity (ln)” value is 7.79 ± 0.071.

As for “TAAAAAATTTTCGCGTGTACGCAAGAAAAAAAAAAT [XGTACX_site3058]”, the “gcPBM binding intensity (ln)” value worked out at 8.04 ± 0.72.

In the case of “ATATAATATTAGTGCACACACAAAAATGTACTAAAC [CACACA_site632]”, the “gcPBM binding intensity (ln)” value came out at 11.3 ± 0.54.

On to “TTAAAAGAATATAATGCACACATTATTTTATTTTAT [CACACA_site3772]”, for which the “gcPBM binding intensity (ln)” value stood at 10.9 ± 0.73.

With “AAGTATTTTTTTACATGTACATATATATATATATAT [XGTACX_site5065]”, the “gcPBM binding intensity (ln)” value is 9.4 ± 0.56.

Turning to “TTTGTGTTTATAAATTGTACAAAGGTGCAAGAAGAA [XGTACX_site2159]”, the “gcPBM binding intensity (ln)” value turned out to be 11.1 ± 0.87.

For the sequence “TTAATTAAATATAGGGGTACATATTATATATGTTTT [XGTACX_site3677]”, the “gcPBM binding intensity (ln)” value was determined as 7.76 ± 0.42.

In the case of “TAATAAATCAAATGCACACACACAAAAAAAAAAAAA [CACACA_site161]”, the “gcPBM binding intensity (ln)” value came to 9.24 ± 0.38.

In the case of “ATTTATAAAATTAATGCACACATCAGCATTTATAAA [CACACA_site1025]”, the “gcPBM binding intensity (ln)” value stood at 11.3 ± 0.79.

In the case of “TTTTTTAAAATATGGACACACATATATATATATGTA [CACACA_site2784]”, the “gcPBM binding intensity (ln)” value turned out to be 7.67 ± 0.3.

As to “ATTATGCACCAACACACACACACACTCCTAAAAAAT [CACACA_site8822]”, the “gcPBM binding intensity (ln)” value came out at 11.4 ± 0.95.

For the sequence TTAAAAGTAAGCAAAGTGCATATAACAAAAGTAAAG, the “gcPBM binding intensity (ln)” value worked out at 10.01 ± 0.092.

Consider “TTAAAAAACTATAATACACACCAAAAATATGCACAT [CACACA_site7079]”, for which the “gcPBM binding intensity (ln)” value turned out to be 9.44 ± 0.7.

Turning to “CTATATTTTTAAAAATGTACTTTATAATAAAATACT [XGTACX_site3593]”, the “gcPBM binding intensity (ln)” value was found to be 7.83 ± 0.32.

Regarding “ATATTTTATTTAATTACACACAATATTGCAATTTGT [CACACA_site669]”, the “gcPBM binding intensity (ln)” value was found to be 8.35 ± 0.53.

Take “ATAAAATATAAAAACGCACACAATTATAAGGGTGTA [CACACA_site177]”: the “gcPBM binding intensity (ln)” value was 7.95 ± 0.35.

In the case of “GTTTATTGATTTATTTGTACTTATATATATATTTCA [XGTACX_site5098]”, the “gcPBM binding intensity (ln)” value is 8.07 ± 0.63.

For the sequence “TGTCGGCTTAGATTAGTGCACTGAAAAATGAAGTAT [GTGCAC_site9919]”, the “gcPBM binding intensity (ln)” value was 11.8 ± 0.28.

Take “TTGTTTTGGATTATCACACATATAATATATACTCAT [CACACA_site4780]”: the “gcPBM binding intensity (ln)” value is 7.82 ± 0.68.

For the sequence “TGCACAAAATTATGCACACACCTAAAATTAATTTTT [CACACA_site5596]”, the “gcPBM binding intensity (ln)” value was 9.98 ± 0.32.

As to “AATATAATATAATGCACACATAAAAAAAAAAAAAAA [CACACA_site304]”, the “gcPBM binding intensity (ln)” value amounted to 11.1 ± 0.87.

On to “AAAAAAAAAGAAAAATGTACATACATAAATATATAT [XGTACX_site5664]”, for which the “gcPBM binding intensity (ln)” value came to 7.77 ± 0.68.

In the case of “TATAATTTATTAAGGGGTACATATATTTCATGATAA [XGTACX_site5141]”, the “gcPBM binding intensity (ln)” value was found to be 7.88 ± 0.37.

With “ATAATAAAATAAATCACACATAATATAATGTAATAT [CACACA_site6144]”, the “gcPBM binding intensity (ln)” value is 7.54 ± 0.54.

With “TCTATTAATTAATATACACACATTATATATATATAT [CACACA_site8815]”, the “gcPBM binding intensity (ln)” value is 9.375 ± 0.049.

“ATATATATTAATTTTGTGCACAAATGGAAATGTTTG [GTGCAC_site9971]”: the “gcPBM binding intensity (ln)” value came to 11 ± 0.2.

With “TATATCATTATATAAACACACAATATGTTTTTTATA [CACACA_site3781]”, the “gcPBM binding intensity (ln)” value was determined as 7.42 ± 0.54.

Regarding “ACAAAACGAACATACGCATGTGTGTACATTAATATA [TGCATGCA_site922]”, the “gcPBM binding intensity (ln)” value worked out at 8.14 ± 0.099.

As to “AATATTTTAATGCACACACACAAAAAAAAAAAAAAA [CACACA_site7374]”, the “gcPBM binding intensity (ln)” value was 11.5 ± 0.73.
